Compounds with a hit are over-represented: about 11% of the library has one in this group of screens.
ALDH1A1 block: ALDH1A1 (human) enzyme inhibition; P00352; Purified ALDH1A1, NADH fluorescence, propionaldehyde substrate; Potency, µM (doses to about 75.3 µM), most hits filed as inhibitors; 220,000 tested, 7.3% active
PNC assembly inh: perinucleolar compartment assembly inhibition. PC3M PTB-GFP, PNC prevalence imaging, 16 h; stronger effect = lower value. 140,000 tested, 3.1% active. activity change (PNC), negative = inhibition, % at 10 µM;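 active = readout at or below -70, meaning at least 70% loss of cells showing the perinucleolar compartment, a nuclear body marking cancer cells; inconclusive = readout between -30 and a set limit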
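PC3M cells stably expressing PTB-GFP, 750–1000 cells/well, treated 16 h at 37 °C with compound (23 nl of library stock), in duplicate. After paraformaldehyde fixation and Hoechst stain, imaged at 20x; PNC prevalence scored by image analysis.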
HPGD inh: inhibitors of human 15-hydroxyprostaglandin dehydrogenase (HPGD); P15428; AID 894; Potency, µM, actives largely listed as inhibitors; purified HPGD, NADH fluorescence kinetic, PGE2 substrate; 150,000 tested, 4.3% active
Target sequence (P15428 whole entry, looked up): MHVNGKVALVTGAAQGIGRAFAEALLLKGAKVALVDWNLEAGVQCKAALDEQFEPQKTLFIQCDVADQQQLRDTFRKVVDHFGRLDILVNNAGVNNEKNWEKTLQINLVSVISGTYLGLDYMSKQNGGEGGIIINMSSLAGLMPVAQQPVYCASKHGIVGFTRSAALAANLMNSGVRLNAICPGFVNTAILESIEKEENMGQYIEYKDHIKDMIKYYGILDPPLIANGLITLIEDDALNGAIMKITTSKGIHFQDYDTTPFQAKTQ
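NADH formation kinetics: reaction with 30 uM PGE2 and 1 mM NAD+ (final), 20 nM enzyme, Tris-HCl pH 8 with Tween 20, after 15 min compound preincubation at room temperature. Fluorescence change, last versus first of five reads.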
Numbers stand for hits; . = inactive; ? = inconclusive; / = not tested or not shown; ! = repeats disagree; [ ] = another dose, or the depositor's remark. Unless noted, calls come from the whole dose curve; as a rule, active = well fitted inhibition curve with a large enough effect (not every such curve was filed as active); inconclusive = small, poorly fitted or top-dose-only effect, or another doubt; inactive = no such curve, though single readings can be large or run the other way.

SMILES	ALDH1A1 block	PNC assembly inh	HPGD inh
CC1=Nn2c(nnc2-c2ccccc2Cl)SC1	.	.	25.1µM
CCOc1ccc(S(=O)(=O)Nc2ccc(F)cc2)c(C)c1C	?	.	.
COc1ccc(CC(=O)Nc2cccc(-c3ccc4nnc(C)n4n3)c2)cc1OC	.	/	/
COC(=O)NNC(=S)NCc1ccccc1	?	?	.
CCOc1ccc(C(=O)Nc2ccccc2-c2ccccc2)cc1Cl	?	.	.
COCCn1nnnc1CN(Cc1ccco1)Cc1cc2cc3c(cc2[nH]c1=O)OCO3	?	.	?
Cc1cccc(NS(=O)(=O)c2cc(C(=O)OC(C)C(=O)NCc3ccc4c(c3)OCO4)ccc2C)c1 (centres undefined)	.	.	.
Cn1nc([N+](=O)[O-])nc1Sc1nnc(-c2ccccc2)o1	?	.	.
COc1cccc(C2(c3cccc(OC)c3)CC2C(=O)Nc2ccc(F)cc2)c1 (centres undefined)	.	.	.
O=C(CSc1ccc(-c2ccccn2)nn1)N1CCc2ccccc21	17.8µM	/	/
COc1ccccc1CNC(=O)c1cccs1	.	.	16µM
COc1cccc(CCc2nnc(CCC(=O)N3CCN(Cc4ccccn4)CC3)o2)c1	8.91µM	/	/
COc1ccc(C2=N[C@H](c3ccccc3)CO2)cc1	?	/	.
CCN(CC)CCNC(=O)c1c(C)oc2cc(Br)c(OC)cc12	.	.	.
O=C(NC(=S)N1CCN(c2ccc(Cl)cc2[N+](=O)[O-])CC1)c1cccs1	7.94µM	-112.5	.
Cc1c(NS(=O)(=O)c2cccc3nsnc23)c(=O)n(-c2ccccc2)n1C	.	.	.
OC(c1ccc(OCc2ccccc2)cc1)c1nnc(-c2ccccc2)o1 (centres undefined)	.	.	20µM
O=C(CN1C(=O)CC(c2ccco2)Sc2ccccc21)NCC1CCCO1 (centres undefined)	10µM	.	.
COc1ccc(NC(=O)/C=C/c2ccc(Br)o2)cn1	22.4µM	/	/
Cc1cc(C)cc(NS(=O)(=O)c2ccc(NC(=S)NC(=O)c3cccs3)cc2)c1	10µM	?	.
Cn1cccc1C(=O)OCC(=O)Nc1cc(C(C)(C)C)nn1-c1ccccc1	.	.	.
COC(=O)C1=C(C(=O)OC)[C@@H]2N(C)c3ccccc3[C@@]23C[C@@H](C(=O)OC)N(S(=O)(=O)c2ccc([N+](=O)[O-])cc2)C3=N1	.[13.5 µM]	/	.
CCOc1ccccc1CN(CCc1ccc2c(c1)OCO2)Cc1ccccn1	.	?	.
CC(C)c1ccc(NC(=O)C2CC(=O)N=C(N)S2)cc1 (centres undefined)	18µM	.	.
Cc1cc(C)cc(-n2cccc2/C=C2/C(=N)N3C(=NC2=O)SN=C3S(C)(=O)=O)c1	5.01µM	/	/
SMILES	ALDH1A1 block	PNC assembly inh	HPGD inh
O=C(O)c1ccc(C(=O)Nc2cccc(NC(=O)C3CCCO3)c2)cc1 (centres undefined)	.	.	22µM
CCOC(=O)C1=NOC2C(=O)N(c3ccc(Cl)cc3Cl)C(=O)C12 (centres undefined)	0.71µM	/	/
COc1ccc(-n2c(SCC(=O)Nc3nccs3)nc3c(c2=O)SC(C)C3)cc1 (centres undefined)	.	?	.
N/C(Cc1nc(-c2ccc(Br)cc2)cs1)=N\O	.	/	/
O=C(CSc1nc2ccccc2s1)NC1CCCc2ccccc21 (centres undefined)	?	?	11µM
COc1ccccc1NS(=O)(=O)c1cc(NC(=O)c2ccncc2)ccc1N1CCOCC1	?	.	.
OCC1(Cc2ccc(Cl)cc2)CCN(Cc2ccc(Oc3ncccn3)cc2)CC1	.	/	/
CCOc1ccc(C(=O)Nc2cc(S(=O)(=O)Nc3ccccc3Cl)ccc2N2CCOCC2)cc1	?	.	?
C=CCn1cc(/C=N/NC(=O)COc2cccc3cccnc23)c2ccccc21	17.8µM	.	.
O=C(NC(=S)NCc1ccccc1)c1cccnc1	.	/	/
c1ccc(-c2nc(NCC3CCCO3)c3oc4ccccc4c3n2)cc1 (centres undefined)	.	.	.
Cc1cccc(N2C(=N)SCC2=O)c1C	.	.	.
Cc1cccc(NC(=S)NNC(=O)c2ccccc2Br)c1	?	.	.
CC(C)(C)OC(=O)N1Cc2ccccc2C[C@H]1C(=O)O	.	.	/
COC(=O)c1ccccc1OCCOCCOc1cccc2cccnc12	?	?	.
O=C(CC1(O)C(=O)c2ccccc2C1=O)c1ccccc1	?	.	.
O=C(Nc1cccn2ncnc12)C(F)(F)F	.	/	/
Cc1[nH]n(-c2ccccc2)c(=O)c1/C=N/N1C(=O)c2ccc3c4c(ccc(c24)C1=O)CC3	.	.	.
COC(=O)c1sccc1NC(=O)CN(C)NS(=O)(=O)c1ccc(Cl)cc1	2.51µM	.	.
CCOC(=O)c1sc(NCC2CCCO2)nc1C (centres undefined)	.	.	13µM
Cc1cccc(NS(=O)(=O)c2cc(C(=O)N3CCOCC3)ccc2Cl)c1	.	/	/
COc1cccc(C(c2c(C)[nH]n(-c3ccccc3)c2=O)c2c(C)[nH]n(-c3ccccc3)c2=O)c1O	.	.	.
CC(C)(C)C(=O)NCCc1nc2ccccc2n1CC(=O)c1ccc(Cl)cc1	?	.	.
CCC(C)(C)NC(=O)C(c1ccc(C)cc1)N(Cc1ccco1)C(=O)Cn1nnc2ccccc21 (centres undefined)	.	-100	.
CN1CCN(C(=S)c2ccc(Cl)cc2)CC1	.	.	.
SMILES	ALDH1A1 block	PNC assembly inh	HPGD inh
COc1ccc(C2=N[C@@H](C(C)C)CO2)cc1	.	/	.
COc1ccc(C)cc1Nc1cc(C)nc2ncnn12	.	?	5.01µM
O=C(Cc1ccccc1)Nc1ccc2c(c1)CCC2	.	/	/
Cc1cc(/C=C/C(=O)O)c(C)n1-c1ccc(Cl)cc1	.	/	/
Cc1ccc(NCc2nnc(SCC(=O)NCCc3ccccc3)n2C)cc1	.	?	.
CCOc1ncccc1C(=O)Nc1ccccc1C(=O)NCc1ccc2c(c1)OCO2	.	.	.
COc1ccccc1Nc1nc(NCC2CCCO2)c2ccccc2n1 (centres undefined)	.	/	/
O=C(Cl)c1cccc([N+](=O)[O-])c1	11µM	/	.
Brc1ccccc1Cn1c(-c2cscn2)nc2ccccc21	.	.	.
COc1ccc(S(=O)(=O)N2CCCN(S(=O)(=O)c3ccc(OC)c(C)c3)CC2)cc1C	.	?	.
CC(NC(=S)Nc1ccc(Cl)cc1)C(c1ccccc1)N1CCOCC1 (centres undefined)	.	?	.
CN1C(=O)SC(Nc2ccccc2C(=O)O)C1=O (centres undefined)	?	.	?
CCC1CCC2(CC1)NNC(=S)NN2	7.5µM	.	10µM
COc1ccc(CCNC(=O)C(=O)Nc2ccc3c(c2)OCO3)cc1OC	.	/	/
O=C(O)CCSC1=NCCN1	?	/	.
N#Cc1c(Nc2ccc(F)cc2)sc(C(=O)c2ccc(F)cc2)c1N	22µM	.	?
O=c1/c(=C/c2ccco2)sc2n1CN(c1cccc(Br)c1)CN=2	?	?	25µM

Screens: PubChem, National Center for Advancing Translational Sciences (NCATS)
